From PubChem BioAssay (NCATS) come the findings set out here.

Each structure is given as a SMILES string. Records with an inconclusive call do not appear. Active and inactive are the calls of the source. Calls come from the whole dose curve; as a rule, active = well fitted cell-killing curve with a large enough effect; inconclusive = small, poorly fitted or top-dose-only effect, or effect the other way; inactive = no such curve, though single readings can be large or run the other way.
Potency is the fitted concentration of half-maximal effect.

This assay is described as follows: Quantitative High-Throughput drug screen in 47 multiple myeloma cell lines against the NCATS MIPE library collection: OCIMY7_PLB cell viability assay (AID 1918987). Note: nearly all actives have a fitted effect of over 65% in size. To be noted: OCI-MY7 myeloma viability, CellTiter-Glo ATP, 48 h; series mostly up to 45.8 µM. The text has this:
PI: Beverly A. Mock Ph.D.
Laboratory of Cancer Biology and Genetics,
Center for Cancer Research, National Cancer Institute,
National Institute of Health, Bethesda, Maryland
Drug resistance and disease progression are common in multiple myeloma (MM) patients, underscoring the need for new therapeutic combinations. […] We hypothesized that effective combinations would reduce MYC expression and enhance p16 activity. […] These preclinical data identify potentially useful drug combinations for evaluation in drug-resistant MM and reveal potential mechanisms of combined drug sensitivity.
Described herein is the primary MIPE qHTS used to cherrypick compounds. Validated compounds were then further tested for potential synergistic activiy.
[1] Peat TJ, Gaikwad SM, Dubois W, Gyabaah-Kessie N, Zhang S, Gorjifard S, Phyo Z, Andres M, Hughitt VK, Simpson RM, Miller MA, Girvin AT, Taylor A, Williams D, D'Antonio N, Zhang Y, Rajagopalan A, Flietner E, Wilson K, Zhang X, Shinn P, Klumpp-Thomas C, McKnight C, Itkin Z, Chen L, Kazandijian D, Zhang J, Michalowski AM, Simmons JK, Keats J, Thomas CJ, Mock BA. Drug combinations identified by high-throughput screening promote cell cycle transition and upregulate Smad pathways in myeloma. Cancer Lett. 2023 Aug 1;568:216284. doi: 10.1016/j.canlet.2023.216284. Epub 2023 Jun 24. PMID: 37356470; PMCID: PMC10408729.
SEQUENCE No. (e.g., 1, 2, 3, etc.); […] (e.g., Cells, Incubation, Reagent, etc.); VALUE and DESCRIPTION.
1; Cells; 5 uL; white, solid bottom 1536-well Greiner assay plate.
2; Compounds; 23 nL; Kalypsis pin tool (Wako USA) equipped with a 1536-well pin head to transfer to the assay plates.
3; Incubation; 48 hours; 37C incubation.
4; Reagent;5uL; CellTiter Glo (Promega).
5; Detector; 425V; Luminescence; Viewlux PerkinElmer.
NOTES (numbers refer to Sequence numbers above)
1. The cell-based screening methods employed in this study were like those previously published. Briefly, the corresponding myeloma cell lines were screened in 1,536-well plates with 500 cells, 5-uL per well for inhibition of cell viability (assessed by measuring ATP levels with CellTiterGlo).
2. NCATS MIPE 4.0 library of approved and investigational drugs were added using the Kalypsis pin tool. Wells treated with DMSO only for 100% viability and media only for 0% viability were used as controls.
3. The assay plates were covered and incubated for 48 hours in a 37C, 5% CO2 incubator with controlled humidity.
4. After 48 hours, CellTilter-GloTM luminescent substrate mix (Promega) reagent was added to the assay plate and plates we incubated for 5 min at room temperature.
5. Signal was measured as median relative luminescence units on a ViewLux (PerkinElmer) multiplate reader.
[1] Heske CM, Davis MI, Baumgart JT, Wilson K, Gormally MV, Chen L, Zhang X, Ceribelli M, Duveau DY, Guha R, Ferrer M, Arnaldez FI, Ji J, Tran HL, Zhang Y, Mendoza A, Helman LJ, Thomas CJ. Matrix Screen Identifies Synergistic Combination of PARP Inhibitors and Nicotinamide Phosphoribosyltransferase (NAMPT) Inhibitors in Ewing Sarcoma. Clin Cancer Res. 2017 Dec 1;23(23):7301-7311. doi: 10.1158/1078-0432.CCR-17-1121. Epub 2017 Sep 12. PMID: 28899971; PMCID: PMC6636827.
A general note: Cellular ATP, detected with luciferase, serves as a proxy for viable cell number.
Regarding `CC(=O)O[C@@]12CO[C@H]1C[C@H](O)[C@@]1(C)C(=O)[C@H](O)C3=C(C)[C@@H](O)C[C@@](O)([C@@H](OC(=O)c4ccccc4)[C@@H]21)C3(C)C`, the Potency is 2.09 µM (active).
Take `O=C(Nc1ccncc1)C(=O)c1cn(Cc2ccc(Cl)cc2)c2ccccc12`: the Potency is 0.001 µM (active).
Then `CC(=O)Nc1ccc(OC[C@](C)(O)C(=O)Nc2ccc([N+](=O)[O-])c(C(F)(F)F)c2)cc1`, with 10.5 µM (active); and `CC(C)(O)C=CC(=O)[C@](C)(O)[C@H]1[C@H](O)C[C@]2(C)[C@@H]3CC=C4[C@@H](C=C(O)C(=O)C4(C)C)[C@]3(C)C(=O)C[C@@]12C`, with 0.0235 µM (active); and `CN1[C@H]2CC(O)C[C@H]1[C@H]1O[C@H]12` (stereo not given in full), with 3.32 µM (active).
Then `NC1CC1c1ccccc1` (stereo not given), with “inactive”; and `COC[C@H]1OC(=O)c2coc3c2[C@@]1(C)C1=C(C3=O)[C@@H]2CC[C@H](O)[C@@]2(C)C[C@@H]1OC(C)=O`, with 0.418 µM (active); and `NC1=NC(=O)N2CC12` (stereo not given), with 20.9 µM (active).
The figure for `O=S(=O)(CC1CS1)c1ccc(Oc2ccccc2)cc1` (stereo not given) is 5.26 µM (active); for `CN1CCN(c2ccc([N+](=O)[O-])c3no[n+]([O-])c23)CC1` it is 4.18 µM (active); for `CCN1C[C@]2(OC(=O)c3ccccc3NC(C)=O)CC[C@H](OC)[C@@]34[C@H]5CC6[C@@H](OC)C[C@](O)(C(C[C@@H]23)[C@@H]14)[C@@]5(O)[C@@H]6OC` it is “inactive”.
`C[C@@H]1CC[C@@]2(OC1)O[C@H]1C[C@H]3[C@@H]4CC=C5C[C@@H](O[C@@H]6O[C@H](CO)[C@@H](O[C@@H]7O[C@@H](C)[C@H](O)[C@@H](O)[C@@H]7O)[C@H](O)[C@@H]6O[C@@H]6O[C@@H](C)[C@H](O)[C@@H](O)[C@@H]6O)CC[C@]5(C)[C@@H]4CC[C@]3(C)[C@@H]1[C@H]2C`: the Potency was 3.32 µM (active).
The figure for `CC1=C(O)C(=O)C=C2C1=CC=C1[C@@]2(C)CC[C@@]2(C)[C@@H]3C[C@](C)(C(=O)O)CC[C@]3(C)CC[C@]12C` is 0.296 µM (active); for `COc1cc([C@@H]2c3cc4c(cc3[C@@H](O)C3COC(=O)C32)OCO4)cc(OC)c1O` (stereo not given in full) it is 0.0526 µM (active).
Take `CCc1c(C(=O)C(N)=O)c2c(OCC(=O)O)cccc2n1Cc1ccccc1`: the Potency entry was “inactive”.
The entry for `CCN(CC)C(=O)c1ccc(C2=CC3(CCNCC3)Oc3cccc(O)c32)cc1` is “inactive”; for `CCOC(=O)Nc1ccc(NCc2ccc(F)cc2)cc1N` it is 10.5 µM (active).
The entry for `C[C@H]([C@H](O)CCC(C)(C)O)[C@H]1CC[C@@]2(O)C3=CC(=O)[C@@H]4C[C@@H](O)[C@@H](O)C[C@]4(C)[C@@H]3CC[C@]12C` is “inactive”; for `CO[C@H]1CCC(O[C@H]2C[C@H]([C@]3(C)CC[C@]4(C[C@H](O)[C@@H](C)[C@@H]([C@@H](C)C=C(C)C(=O)[C@H](C)C[C@H](C)C(=O)O)O4)O3)O[C@]3(O[C@@H]([C@H]4O[C@@](O)(CO)[C@H](C)C[C@H]4C)C[C@H]3C)[C@H]2C)O[C@H]1C` (stereo not given in full) it is 0.935 µM (active); for `Cc1[nH]nc2ccc(-c3cncc(OC[C@@H](N)Cc4c[nH]c5ccccc45)c3)cc12` it is 0.0264 µM (active).
Then `CCC(=O)OC1CCC2C3CCC4=CC(=O)CC[C@@]4(C)C3CC[C@]12C` (stereo not given in full), with 16.6 µM (active); and `CC[C@@]1(O)C(=O)OCc2c1cc1n(c2=O)Cc2cc3ccccc3nc2-1`, with 0.001 µM (active); and `C=CCON=C(C[C@H]1O[C@@H]2O[C@]3(C)CC[C@@H]4[C@H](C)CC[C@@H]([C@H]1C)[C@@]24OO3)[C@H]1O[C@@H]2O[C@]3(C)CC[C@H]4[C@H](C)CC[C@@H]([C@@H]1C)[C@@]24OO3`, with 0.105 µM (active).
Regarding `C1=C2CCCN[C@H]2[C@@H]2C[C@H]1[C@@H]1CCCCN1C2`, the Potency result was “inactive”.
`COC1=C[C@@H]2[C@@H]3Cc4ccc(OC)c(O)c4[C@]2(CCN3C)CC1=O`: the Potency is 3.32 µM (active).
Then `CCOC(=O)c1cncn1[C@H](C)c1ccccc1`, with “inactive”; and `C[C@@]12OC(=O)[C@]1([C@@H](O)[C@@H]1C=CCCC1)NC(=O)[C@H]2CCCl`, with 0.001 µM (active).
Consider `C[C@]12Cc3cn[nH]c3C[C@@H]1CC[C@@H]1[C@H]2CC[C@@]2(C)[C@H]1CC[C@]2(C)O`, for which the Potency result is “inactive”.
The figure for `Cc1ccccc1-n1c(Cn2ncc3c(N)ncnc32)nc2cccc(C)c2c1=O` is 3.32 µM (active); for `CCN1CCN(C(=O)Cc2ccc(Nc3ncc(F)c(Nc4ccc(C(=O)Nc5ccccc5Cl)cc4)n3)cc2)CC1` it is 0.526 µM (active).
Then `CC(=Cc1csc(C)n1)[C@@H]1C[C@H]2O[C@]2(C)CCC[C@H](C)[C@@H](O)[C@@H](C)C(=O)C(C)(C)[C@@H](O)CC(=O)O1`, with “inactive”; and `CC=C(C)C(=O)O[C@H]1C(C)=C2[C@@H]3OC(=O)[C@@](C)(O)[C@@]3(O)[C@@H](OC(=O)CCC)C[C@](C)(OC(C)=O)[C@@H]2[C@@H]1OC(=O)CCCCCCC`, with 0.264 µM (active); and `CC(C)(C)c1cc(C=C(C#N)C#N)cc(Br)c1O`, with 4.69 µM (active).
The figure for `CCCCCC[C@H]1C(=O)O[C@H](C)[C@H](NC(=O)c2cccc(NC=O)c2O)C(=O)O[C@@H](C)[C@@H]1OC(=O)CC(C)C` is 0.187 µM (active); for `C=C1C[C@H]2[C@H]3CCC(=O)[C@@]3(C)CC[C@@H]2[C@@]2(C)C=CC(=O)C=C12` it is 9.35 µM (active).
For `N=c1c2c(-c3ccccc3)c(-c3ccccc3)n(Cc3ccccc3)c2ncn1C1CCC(O)CC1` (stereo not given), the Potency is 0.132 µM (active).
Then `C[C@@H]1O[C@@H](O[C@@H]2C=C3CC[C@@H]4[C@@H](CC[C@]5(C)[C@H](c6ccc(=O)oc6)CC[C@@]45O)[C@@]3(C)CC2)[C@H](O)[C@H](O)[C@H]1O`, with 0.0132 µM (active); and `COc1ccc(C(=O)c2c(C)n(CCN3CCOCC3)c3cc(I)ccc23)cc1`, with 5.9 µM (active); and `CC(=Cc1csc(C)n1)[C@@H]1C[C@H]2O[C@@H]2CCC[C@H](C)[C@@H](O)[C@@H](C)C(=O)C(C)(C)[C@@H](O)CC(=O)O1`, with “inactive”.
The figure for `CC[C@@H]1[C@@H](C)O[C@@](O)([C@@H](C)[C@H](O)[C@H](C)[C@H]2OC(=O)C=CC=C[C@@H](C)[C@@H]([C@@H](C)[C@@H](O)[C@H](C)[C@@]3(O)C[C@H](O[C@H]4C[C@H](O)[C@H](O)[C@H](C)O4)[C@H](CC)[C@@H](C)O3)OC(=O)C=CC=C[C@@H]2C)C[C@H]1O[C@H]1C[C@H](O)[C@H](O)[C@H](C)O1` is 0.662 µM (active).
